# Test results from the supplement of paper PMC12669032.
# Unmarked numbers belong to inactive results.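 How the source made its calls: active = AUC reduced over 20% with Padj below 0.05 in at least 2 of 3 replicates; inactive = otherwise.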
# Test system: Clostridium difficile
# Assay: growth AUC relative to DMSO control (median of replicates) (fraction); higher = more growth (less inhibition), active = hit call of the paper
# Conditions: 20 µM; 24 h
# Outline: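 Gut bacterial monocultures were grown anaerobically at 37 °C in mGAM from a starting OD600 of 0.05 with 20 µM compound (1% DMSO), in round-bottom 96-well plates under pierced gas-permeable seals, and OD600 was read hourly for 24 h. With the minimum OD set to 0, area under the growth curve was normalised to the plate median of solvent-only wells, or to row and column medians on the industrial chemical plate. Each value is the median of three biological replicates grown on separate days.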
row,Compound,growth AUC
1,CN(C)C(=O)Nc1ccc(Cl)c(Cl)c1,0.965
2,CCOC(=O)C1CC(=O)C(=C(O)C2CC2)C(=O)C1 (centres undefined),1.01
3,COC(=O)C(C)Oc1ccc(Cl)cc1C (centres undefined),0.974
4,FC(F)(F)C(=NOCC1OCCO1)c1ccc(Cl)cc1,0.904
5,NC(=S)Nc1cccc2ccccc12,0.896
6,CC(C)c1cc(Oc2ccccc2)cc(C(C)C)c1NC(=S)NC(C)(C)C,0.957
7,O=[N+](Nc1ccccc1)c1ccccc1,1
8,Cc1[nH]n(C)c(=O)c1C(=O)c1ccc(C(F)(F)F)cc1S(C)(=O)=O,0.989
9,O=C=NC1CCC(CC2CCC(N=C=O)CC2)CC1 (centres undefined),1.01
10,CCc1cccc(C)c1N(COC(C)C)C(=O)CCl,0.956
11,O=C(Nc1ccc(Cl)cc1C(O)c1ccccc1)c1ccncc1 (centres undefined),0.982
12,CNC(=O)Nc1nc2ccccc2s1,0.969
13,CC(C)CNC(=O)N1CCNC1=O,1.04
14,C/C=C/C(=O)Oc1c(C(C)CCCCCC)cc([N+](=O)[O-])cc1[N+](=O)[O-] (mixture of isomers),0.0443 (active)
15,CCOC(=O)NCCOc1ccc(Oc2ccccc2)cc1,0.98
16,NC(=O)Cc1cccc2ccccc12,1.01
17,NS(=O)(=O)[O-].[NH4+],1.05
18,COC(=O)c1ccc(C(=O)OC)cc1,1.01
19,Nc1cc(Cl)nc(C(=O)O)c1Cl,0.952
20,CCc1cccc(C)c1N(C(=O)C(=O)O)[C@@H](C)C(=O)O,0.903

row,Compound,growth AUC
1,O=S(=O)(Oc1ccc(Cl)cc1)c1ccccc1,1
2,Oc1ccc2nc(-c3cscn3)[nH]c2c1,0.988
3,COC(=O)c1csc(C)c1S(=O)(=O)NC(=O)n1nc(OC)n(C)c1=O,0.931
4,CCCCOCN(C(=O)CS(=O)(=O)[O-])c1c(CC)cccc1CC.[Na+],1.02
5,O.O.O=[N+]([O-])c1ccc([O-])cc1.[Na+],1.04
6,COCC(=O)N(c1c(C)cccc1C(=O)O)C(C)C(=O)O (centres undefined),1.04
7,O=C(O)COc1ccc(Cl)cc1CO,1.03
8,CCOc1ccc2c(c1)C(C)=CC(C)(C)N2,1.02
9,CC(C)CCCCCOC(=O)C(C)Oc1ccc(Cl)cc1Cl (centres undefined),1.06
10,[S],1.01
11,CCCC(C)(C)C(=O)Nc1ccc(Cl)cc1,0.999
12,CSc1nnc(C(C)(C)C)c(=O)n1/N=C/C(C)C,1.01
13,O=C(O)CCCc1c[nH]c2ccccc12,1.01
14,C=C1C[C@]23C[C@@]1(O)CC[C@H]2[C@@]12C=C[C@H](O)[C@@](C)(C(=O)O1)[C@H]2[C@@H]3C(=O)O,0.931
15,Nc1ccc(S(=O)(=O)Nc2nccs2)cc1,0.98
16,CCCCCCCCCC[N+](C)(C)Cc1ccccc1.[Cl-],0.921
17,CN1CCC[C@H]1c1cccnc1,0.951
18,O=C1NCCN1,0.993
19,O=C(O)COc1cccc(Cl)c1Cl,1
